Data published in PubChem BioAssay (Tox21).
Records with an inconclusive call do not appear. Entries that show only a call come without a potency. Values without a mark were called inactive. Active and inactive are the calls of the source. Unless noted, the call rests on the fitted dose curve; in most records, active means well fitted curve in the direction sought with a large enough effect in the repeat runs; inconclusive means weak or mixed curves; inactive means no such curve, though single readings can be large; an effect the other way counts as inactive or inconclusive.

Experiments:
[1] = qHTS assay to identify small molecule agonists of the vitamin D receptor (VDR) signaling pathway - cell viability counter screen (AID 743224); further: series mostly up to about 63 µM; nearly all actives have a fitted effect of over 50% in size
Method in brief: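 Here cell health was gauged by luminescent ATP detection (CellTiter-Glo, 30 min RT) in VDR-bla cells that had been incubated with test compounds for 16 h at 37C and 5% CO2.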

[2] = qHTS assay to identify small molecule antagonists of the vitamin D receptor (VDR) signaling pathway - cell viability counter screen (AID 743225); further: nearly all actives have a fitted effect of over 50% in size
Method in brief: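 HEK293T VDR-bla; cpd + 1a,25-(OH)2D3 3 nM final, 16 h 37C/5% CO2; B/G FRET substrate 2 h RT; then CellTiter-Glo 30 min RT, luminescence.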

[3] = qHTS assay to identify small molecule agonists of the NFkB signaling pathway (AID 1159509; active means well fitted curve in the direction sought with a large enough effect in the signal ratio in the repeat runs, not every such curve was filed as active; the % refers to the signal ratio; further: series mostly up to about 61 µM)
Method in brief: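 ME-180 NFkB-bla, 2,000 cells/well, overnight plating; cpd pinned in DMSO, 5 h 37 C; B/G FRET substrate 1.5 h RT; ex 405, em 460/530 nm.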

[4] = qHTS assay to identify small molecule agonists of the NFkB signaling pathway - cell viability counter screen (AID 1159515; calls by dose curve; further: series mostly up to about 61 µM; nearly all actives have a fitted effect of over 55% in size)
Method in brief: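 5 hr compound treatment of NFkB-bla ME-180 cells (2,000/well, seeded overnight beforehand), followed by reporter substrate for 1.5 hr. CellTiter-Glo added afterward; luminescence after 30 min RT.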

[5] = qHTS assay to identify small molecule agonists of the endoplasmic reticulum stress response signaling pathway (AID 1159516; active means well fitted activation curve with a large enough effect in the signal ratio in the repeat runs, not every such curve was filed as active; the % refers to the signal ratio)
Method in brief: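 Reporter HeLa cells (ESRE-beta-lactamase) underwent 5 hr compound incubation at 37 C and 5% CO2 in quantitative HTS format. Detection followed 2 hr of FRET substrate loading at room temperature.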

[6] = qHTS assay to identify small molecule agonists of the endoplasmic reticulum stress response signaling pathway - cell viability counter screen (AID 1159517; calls by dose curve;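 further: HeLa cells carrying an ER stress response element beta-lactamase reporter; series mostly up to about 61 µM; nearly all actives have a fitted effect of over 50% in size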)
Method in brief: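 ESRE-bla HeLa cells, 1,500 per well, seeded overnight then treated with compounds for 5 hr at 37 C. After the beta-lactamase read, viability in the same wells is measured by CellTiter-Glo luminescence after 30 min at room temperature.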

[7] = qHTS assay to identify small molecule antagonists of the retinoid-related orphan receptor gamma (ROR-gamma) signaling pathway - cell viability counter screen (AID 1159520); further: nearly all actives have a fitted effect of over 50% in size
Method in brief: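 Tet-on ROR gamma CHO cells were given compounds for 2 hr, then doxycycline hyclate at 1 uM final, and incubated 16 hr at 37 C. Viability was measured as ATP content by CellTiter-Glo luminescence.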

[8] = target: Nuclear receptor ROR-gamma (Homo sapiens) (UniProt P51449); experiment: qHTS assay to identify small molecule antagonists of the retinoid-related orphan receptor gamma (ROR-gamma) signaling pathway (AID 1159521; further: nearly all actives have a fitted effect of over 50% in size; further: potency means the concentration at half of the fitted maximal effect;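 on activity change, negative = inhibition: CHO cells with doxycycline inducible ROR-gamma driving an RORE luciferase reporter; top concentration of the series differs between compounds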)
Method in brief: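 Cells were plated, rested 4 h at 37 C, exposed to compounds for 2 h, then given 1 uM final doxycycline hyclate to induce RORγ expression. After 16 h, ONE-Glo luminescence from the ROR response element reporter was measured.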

[9] = qHTS assay to identify small molecule agonists of the AP-1 signaling pathway (AID 1159526; calls by dose curve)
[10] = qHTS assay to identify small molecule agonists of the AP-1 signaling pathway - cell viability counter screen (AID 1159525; calls by dose curve; further: nearly all actives have a fitted effect of over 55% in size)
Method in brief: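 AP-1-bla ME-180 cells in Opti-MEM with 0.5% dialyzed FBS, compound exposure 5 h at 37 C in 15-point titration. Viability read in the same wells as ATP content by CellTiter-Glo luminescence, normalised to tetra-n-octylammonium bromide and DMSO controls.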

In the case of `CCCOCC(C)OCC(C)O` (stereo not given), the outcome [1] is reported as “inactive”, the outcome [2] is reported as “inactive” and the outcome [3] is reported as “inactive”. For the same molecule, the outcome [4] was “inactive”, the outcome [5] was “inactive” and the outcome [6] was “inactive”. The Potency [7] was “inactive”, the Potency [8] was “inactive” and the Potency [9] was “inactive”.
For `CCCCCCCCCCCCCCCCCC(=O)OCCCCCCCCCCCCCC(C)C`, the outcome [1] was “inactive”, the outcome [2] was “inactive” and the outcome [3] was “inactive”. For the same molecule, the outcome [4] was “inactive”, the outcome [5] was “inactive” and the outcome [6] was “inactive”. The Potency [7] was “inactive”, the Potency [8] was “inactive” and the Potency [9] was “inactive”.
For `OC1OC[C@@H](O)[C@H](O)[C@H]1O` (stereo not given in full), the outcome [1] was “inactive”, the outcome [3] was “inactive” and the outcome [4] was “inactive”. The outcome [5] was “inactive”, the outcome [6] was “inactive” and the Potency [7] was “inactive”. The Potency [8] was “inactive” and the Potency [9] was “inactive”.
For `CN(C)CCOC(c1ccc(Cl)cc1)c1ccccn1` (stereo not given), the outcome [1] was “inactive”, the outcome [2] was “inactive” and the outcome [3] was “inactive”. The outcome [4] was “inactive”, the outcome [5] was “inactive” and the outcome [6] was “inactive”. The Potency [7] was “inactive”, the Potency [8] was “inactive” and the Potency [9] was “inactive”.
For `COC(C(=O)O)c1ccccc1` (stereo not given), the outcome [1] was “inactive”, the outcome [3] was “inactive” and the outcome [4] was “inactive”. The outcome [5] was “inactive”, the outcome [6] was “inactive” and the Potency [7] was “inactive”. The Potency [8] was “inactive” and the Potency [9] was “inactive”.
For `OCc1ccccn1`, the outcome [2] was “inactive”, the outcome [3] was “inactive” and the outcome [4] was “inactive”. For the same molecule, the outcome [5] was “inactive”, the outcome [6] was “inactive” and the Potency [7] was “inactive”. The Potency [8] was “inactive”, the outcome [10] was “inactive” and the Potency [9] was “inactive”.
In the case of `NS(=O)(=O)c1cc2c(cc1Cl)NC(CSCc1ccccc1)=NS2(=O)=O`, the outcome [1] is reported as “inactive”, the outcome [3] is reported as “inactive” and the outcome [4] is reported as “inactive”. The outcome [5] was “inactive”, the Potency [7] was “inactive” and the Potency [8] was “inactive”. The outcome [10] was “inactive” and the Potency [9] was “inactive”.
For `CC(C)CCCC(C)CCCC(C)CCCCC(C)CCCC(C)CCCC(C)C` (stereo not given), the outcome [2] was “inactive”, the outcome [3] was “inactive” and the outcome [4] was “inactive”. For the same molecule, the outcome [5] was “inactive”, the outcome [6] was “inactive” and the Potency [7] was “inactive”. The Potency [8] was “inactive” and the Potency [9] was “inactive”.
In the case of `Cc1ccc(Nc2ccc(O)c3c2C(=O)c2ccccc2C3=O)cc1`, the outcome [1] is reported as “inactive”, the outcome [2] is reported as “inactive” and the outcome [3] is reported as “inactive”. The outcome [4] was “inactive”, the outcome [5] was “inactive” and the outcome [6] was “inactive”. The Potency [7] was “inactive”, the Potency [8] was “inactive” and the Potency [9] was “inactive”.
With `O=C(O)/C=C/c1ccc(Cn2ccnc2)cc1` the outcome [1] was “inactive”, the outcome [2] was “inactive” and the outcome [3] was “inactive”. For the same molecule, the outcome [4] was “inactive”, the outcome [5] was “inactive” and the outcome [6] was “inactive”. For the same molecule, the Potency [7] was “inactive”, the Potency [8] was “inactive” and the outcome [10] was “inactive”. The Potency [9] was “inactive”.
With `O=[N+]([O-])c1ccc(CCO)cc1` the outcome [1] was “inactive”, the outcome [2] was “inactive” and the outcome [3] was “inactive”. For the same molecule, the outcome [4] was “inactive”, the outcome [5] was “inactive” and the outcome [6] was “inactive”. The Potency [7] was “inactive”, the Potency [8] was “inactive” and the Potency [9] was “inactive”.
With `CCCC(C)CO` (stereo not given) the outcome [1] was “inactive”, the outcome [2] was “inactive” and the outcome [3] was “inactive”. For the same molecule, the outcome [4] was “inactive”, the outcome [5] was “inactive” and the outcome [6] was “inactive”. The Potency [7] was “inactive”, the Potency [8] was “inactive” and the Potency [9] was “inactive”.
With `CCCCC1CCCCC(=O)O1` (stereo not given) the outcome [1] was “inactive”, the outcome [3] was “inactive” and the outcome [4] was “inactive”. The outcome [5] was “inactive”, the outcome [6] was “inactive” and the Potency [7] was “inactive”. The Potency [8] was “inactive” and the Potency [9] was “inactive”.
With `OC/C=C/c1ccccc1` the outcome [1] was “inactive”, the outcome [2] was “inactive” and the outcome [3] was “inactive”. The outcome [4] was “inactive”, the outcome [5] was “inactive” and the outcome [6] was “inactive”. The Potency [7] was “inactive”, the outcome [10] was “inactive” and the Potency [9] was “inactive”.
In the case of `CCC(=O)/C=C/c1ccc(OC)cc1`, the outcome [1] is reported as “inactive”, the outcome [2] is reported as “inactive” and the outcome [3] is reported as “inactive”. The outcome [4] was “inactive”, the outcome [5] was “inactive” and the outcome [6] was “inactive”. The Potency [7] was “inactive”, the Potency [8] was “inactive” and the Potency [9] was “inactive”.
In the case of `CCCCCCCCCCC1CO1` (stereo not given), the outcome [1] is reported as “inactive”, the outcome [2] is reported as “inactive” and the outcome [3] is reported as “inactive”. The outcome [4] was “inactive”, the outcome [5] was “inactive” and the outcome [6] was “inactive”. For the same molecule, the Potency [7] was “inactive”, the Potency [8] was “inactive” and the Potency [9] was “inactive”.
With `C1CCCCCCCCCCC1` the outcome [1] was “inactive”, the outcome [3] was “inactive” and the outcome [4] was “inactive”. For the same molecule, the outcome [5] was “inactive”, the outcome [6] was “inactive” and the activity, negative = cytotoxicity [7] was 0.201% [at 19 µM]. The activity change, negative = inhibition [8] was -5.57% [at 19 µM] and the activation [9] was -0.287% [at 15.8 µM].
In the case of `NC(=O)Nc1nc2ccccc2[nH]1`, the outcome [1] is reported as “inactive”, the outcome [2] is reported as “inactive” and the outcome [3] is reported as “inactive”. For the same molecule, the outcome [4] was “inactive”, the outcome [5] was “inactive” and the outcome [6] was “inactive”. The Potency [7] was “inactive”, the Potency [8] was “inactive” and the Potency [9] was “inactive”.
In the case of `O=C(O)c1cccc(C(=O)O)n1`, the outcome [1] is reported as “inactive”, the outcome [2] is reported as “inactive” and the outcome [3] is reported as “inactive”. For the same molecule, the outcome [4] was “inactive”, the outcome [5] was “inactive” and the outcome [6] was “inactive”. For the same molecule, the Potency [7] was “inactive”, the Potency [8] was “inactive” and the Potency [9] was “inactive”.
In the case of `CC(C)COC(=O)c1ccccc1O`, the outcome [1] is reported as “inactive”, the outcome [3] is reported as “inactive” and the outcome [4] is reported as “inactive”. For the same molecule, the outcome [5] was “inactive”, the outcome [6] was “inactive” and the Potency [7] was “inactive”. The Potency [8] was “inactive” and the Potency [9] was “inactive”.
In the case of `CCCCCOC(=O)Nc1nc(=O)n([C@@H]2O[C@H](C)[C@@H](O)[C@H]2O)cc1F`, the outcome [1] is reported as “inactive”, the outcome [2] is reported as “inactive” and the outcome [3] is reported as “inactive”. The outcome [4] was “inactive”, the outcome [5] was “inactive” and the outcome [6] was “inactive”. The Potency [7] was “inactive”, the Potency [8] was 11.9 µM (active) and the Potency [9] was “inactive”.
With `CC/C=C\C#N` the outcome [1] was “inactive”, the outcome [2] was “inactive” and the outcome [3] was “inactive”. The outcome [4] was “inactive”, the outcome [5] was “inactive” and the outcome [6] was “inactive”. For the same molecule, the Potency [7] was “inactive”, the Potency [8] was “inactive” and the Potency [9] was “inactive”.
For `CCCCN(CCO)CCO`, the outcome [1] was “inactive”, the outcome [3] was “inactive” and the outcome [4] was “inactive”. The outcome [5] was “inactive”, the outcome [6] was “inactive” and the Potency [7] was “inactive”. For the same molecule, the Potency [8] was “inactive” and the Potency [9] was “inactive”.
In the case of `CCCCc1ccc2cccc(S(=O)(=O)O)c2c1`, the outcome [2] is reported as “inactive”, the outcome [3] is reported as “inactive” and the outcome [4] is reported as “inactive”. For the same molecule, the outcome [5] was “inactive”, the outcome [6] was “inactive” and the Potency [7] was “inactive”. The Potency [8] was “inactive” and the Potency [9] was “inactive”.
For `Nc1ccn(C2CO[C@H](CO)O2)c(=O)n1` (stereo not given in full), the outcome [1] was “inactive”, the outcome [2] was “inactive” and the outcome [3] was “inactive”. For the same molecule, the outcome [4] was “inactive”, the outcome [5] was “inactive” and the outcome [6] was “inactive”. For the same molecule, the Potency [7] was “inactive”, the Potency [8] was “inactive” and the Potency [9] was “inactive”.
With `OCCN1C[C@H](O)[C@@H](O)[C@H](O)[C@H]1CO` the outcome [1] was “inactive”, the outcome [3] was “inactive” and the outcome [4] was “inactive”. For the same molecule, the outcome [5] was “inactive”, the Potency [7] was “inactive” and the Potency [8] was “inactive”. For the same molecule, the outcome [10] was “inactive” and the Potency [9] was “inactive”.
